Key:
Settings in all cases: concentration: 1 μM, replicates: in singlicate; n = 1
MET = tested on: MET
MINK = tested on: T1, MINK
T1 construct: gene MINK1

MKK7 = tested on: MKK7
MKNK1 = tested on: MKNK1
MKNK2 = tested on: MKNK2
MLCK = tested on: T2, MLCK
T2 construct: gene MYLK3

MLK1 = tested on: T3, MLK1
T3 construct: gene MAP3K9

MLK2 = tested on: MLK2
MLK3 = tested on: MLK3
MRCKA = tested on: MRCKA
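Also: KINOMEscan kinase panel screen.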

SMILES | %Inh (MET) [%] | %Inh (MINK) [%] | %Inh (MKK7) [%] | %Inh (MKNK1) [%] | %Inh (MKNK2) [%] | %Inh (MLCK) [%] | %Inh (MLK1) [%] | %Inh (MLK2) [%] | %Inh (MLK3) [%] | %Inh (MRCKA) [%]
COc1cc2ncn(-c3cc(OCc4ccc(S(C)(=O)=O)cc4)c(C(N)=O)s3)c2cc1OC [GW869979] | 9 | 38 | 6 | 0 | 12 | 0 | 4 | 0 | 0 | 0
Cc1nnc(-c2ccc(C)c(-c3ccc(C(=O)O)cc3)c2)o1 [GW608005] | 0 | 0 | 13 | 0 | 0 | 0 | 0 | 0 | 0 | 0
Cc1cccc(-c2nc(Nc3ccc4c(cnn4C)c3)c3ccccc3n2)n1 [GW876731] | 3 | 16 | 10 | 100 | 9 | 28 | 12 | 16 | 0 | 17
Cc1nc(N(C)[C@H]2CN(C(=O)CC#N)CC[C@H]2C)c2cc[nH]c2n1 | 0 | 0 | 0 | 0 | 0 | 0 | 0 | 11 | 0 | 0
CN(C)c1cc(-c2ccc3c(N)n[nH]c3c2)nc(N)n1 [GSK2219329] | 0 | 0 | 0 | 0 | 9 | 0 | 3 | 0 | 3 | 0
CCCC(=O)Nc1n[nH]c2ncc(-c3cccc4ccccc34)cc12 [SB-642057] | 0 | 21 | 0 | 10 | 7 | 0 | 0 | 0 | 0 | 9
Nc1n[nH]c2ncc(-c3ccccc3)cc12 [SB-517081] | 0 | 11 | 0 | 53 | 88 | 0 | 17 | 0 | 0 | 3
CCC(=O)c1c(-c2ccccc2)c2cc(Cl)ccc2c(=O)n1Cc1cc(S(C)(=O)=O)n(CC(F)F)n1 | 6 | 0 | 0 | 0 | 0 | 0 | 42 | 0 | 0 | 0
Cc1cccc(-c2cc(-c3c[nH]nc3-c3ccccn3)ccn2)c1 [GW679395] | 0 | 38 | 3 | 0 | 2 | 0 | 0 | 0 | 0 | 9
CCc1ccc(-c2ccc3c(c2)-c2nn(C)cc2S(=O)(=O)N3C)cc1 | 0 | 41 | 16 | 37 | 0 | 28 | 1 | 29 | 11 | 0
CCS(=O)(=O)c1ccc(OC)c(Nc2ncc(-c3ccc(F)cc3)o2)c1.Cl [GW591947] | 0 | 0 | 0 | 0 | 0 | 0 | 0 | 0 | 6 | 10
Cl.c1ccc(Cn2cnc3cc(Nc4ncnc5ccccc45)ccc32)cc1 [GW272142] | 33 | 0 | 17 | 0 | 6 | 0 | 0 | 0 | 11 | 16
CCC(=O)c1c(-c2ccccc2)c2cc(Cl)ccc2c(=O)n1Cc1cc(S(C)(=O)=O)n(CCC(C)(C)O)n1 | 0 | 0 | 0 | 0 | 0 | 7 | 3 | 0 | 24 | 0
Cl.NS(=O)(=O)c1cccc(Nc2cc(-c3ccc(F)cc3)n[nH]2)c1 [GW824645] | 0 | 57 | 19 | 8 | 0 | 29 | 0 | 4 | 0 | 0
Nc1nc(N)c2nc(-c3ccccc3)[nH]c2n1 [SKF-12778] | 0 | 0 | 29 | 0 | 1 | 0 | 40 | 66 | 40 | 15
O=C(NCc1cccs1)c1cc(C(=O)c2c(Cl)cccc2Cl)c[nH]1 [GW823670] | 5 | 0 | 0 | 0 | 0 | 0 | 10 | 13 | 0 | 0
Nc1n[nH]c2nnc(-c3ccccc3)c(-c3ccccc3)c12 [GW554060] | 0 | 0 | 7 | 11 | 49 | 0 | 0 | 0 | 8 | 4
CCC(=O)c1c(-c2ccccc2)c2cc(Cl)ccc2c(=O)n1Cc1cc(S(C)(=O)=O)n(CC(N)=O)n1 | 0 | 14 | 0 | 0 | 0 | 0 | 0 | 10 | 1 | 0

SMILES | %Inh (MET) [%] | %Inh (MINK) [%] | %Inh (MKK7) [%] | %Inh (MKNK1) [%] | %Inh (MKNK2) [%] | %Inh (MLCK) [%] | %Inh (MLK1) [%] | %Inh (MLK2) [%] | %Inh (MLK3) [%] | %Inh (MRCKA) [%]
COc1ccc(-c2cc3c(C)nc(N)nc3n([C@H]3CC[C@H](OCCO)CC3)c2=O)cn1 | 0 | 1 | 0 | 0 | 0 | 17 | 0 | 0 | 3 | 0
CCn1c(-c2nonc2N)nc2ccccc21 [SB-693162/GW549034] | 14 | 36 | 0 | 0 | 59 | 2 | 0 | 10 | 0 | 0
CCC(=O)c1c(-c2ccccc2)c2cc(Cl)ccc2c(=O)n1Cc1ccc(C(=O)O)cc1 | 0 | 0 | 0 | 0 | 0 | 0 | 0 | 0 | 0 | 0
Cc1nn2c(=O)cc(N3CCOCC3)nc2n1Cc1cccc(Cl)c1Cl [GSK2342769] | 1 | 0 | 0 | 0 | 4 | 7 | 0 | 0 | 0 | 10
COc1cccc(-n2cnc3c(N)ncnc32)c1 [SKF-97416] | 0 | 22 | 30 | 0 | 31 | 5 | 2 | 0 | 0 | 13
COc1cc(Nc2ccnc3ccc(C(F)(F)F)cc23)cc(OC)c1OC [GW577382] | 0 | 17 | 0 | 29 | 9 | 0 | 3 | 31 | 23 | 22
Cc1c(Cn2c(C)nn3c(=O)cc(N4CCO[C@H](C)C4)nc23)cccc1C(F)(F)F [GSK2373690] | 0 | 0 | 0 | 3 | 9 | 9 | 0 | 14 | 3 | 0
Nc1ncnc2c1ncn2-c1cccc2ccccc12 [SKF-97184] | 0 | 12 | 0 | 0 | 0 | 0 | 0 | 19 | 0 | 0
C[C@@H]1CC[C@H](C(=O)NC2CCCCC2)CN1c1cc(-c2ccc3c(N)n[nH]c3c2)nc(N)n1 [GSK2291363] | 0 | 12 | 0 | 12 | 18 | 0 | 4 | 0 | 32 | 15
O=C(Nc1n[nH]c2nc(-c3ccccc3)c(Cl)cc12)C1CC1 [SB-734909] | 0 | 28 | 0 | 17 | 8 | 26 | 0 | 0 | 0 | 0
OCCCNc1nccc(-c2c(-c3cccc(C(F)(F)F)c3)nn3cc(C(F)(F)F)ccc23)n1 [GW630813] | 0 | 0 | 15 | 0 | 0 | 0 | 0 | 0 | 0 | 0
COC(=O)c1c(-c2ccccc2)c2cc(Br)ccc2c(=O)n1Cc1ccc(NC(=O)CCC(=O)O)cc1 | 18 | 0 | 0 | 0 | 0 | 0 | 0 | 0 | 0 | 0
O=C(Nc1n[nH]c2nc(-c3ccccc3)c(Br)cc12)C1CC1 [SB-708998] | 0 | 6 | 0 | 7 | 1 | 21 | 0 | 18 | 22 | 0
COc1cccc(C2=C(N(C)c3ccccc3)C(=O)NC2=O)c1 [SB-334865] | 0 | 11 | 0 | 3 | 0 | 0 | 0 | 0 | 12 | 0
Cc1ccc(Oc2ccc(Nc3ncnc4cc[nH]c34)cc2C)cn1 | 4 | 10 | 0 | 34 | 41 | 0 | 5 | 19 | 1 | 0
COc1cc2ncn(-c3cc(OCc4ccncc4Br)c(C(N)=O)s3)c2cc1OC [GW854278] | 0 | 44 | 0 | 15 | 8 | 0 | 2 | 17 | 9 | 0
Nc1nccc2scc(-c3ccc4c(c3)CCN4C(=O)Cc3ccccc3)c12 [GSK2576924] | 0 | 7 | 9 | 3 | 2 | 3 | 0 | 0 | 5 | 11

Reference: article PMC5540273 (PLoS ONE, 2017)
